Results reported in PubChem BioAssay (NCI).
Values joined by “and” are separate entries in the source; they are usually repeats but may differ in a detail not shown here. Equal values may be shown once. The panel holds about 83,000 compounds, 20% with a hit somewhere; the sample as a whole holds those more often.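 Results are percent growth after 48 hours of single-concentration exposure. 100 means growth as in untreated cells, lower positive values show inhibition; negative values down to -100 show cell death.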 Active and inactive are the calls of the source. How the source made its calls: active means growth percent below 10; inactive means the rest. Where a SMILES comes first, the peptide text is derived from it. [ ]: non-standard residue; d: D form. ξ: configuration not given here. ξV = CC(C)C(N)C(=O)O

Assays:
Test in all cases: NCI-60 one-dose screen, 48 h (100 = growth as untreated, 0 = no growth, -100 = all killed)
BT-549 breast = settings: 10 µM
MDA-MB-435 melanoma = settings: 10 µM
SW-620 colon = settings: 10 µM
MCF7 breast = tested on: MCF7 breast
HCT-116 colon = settings: 10 µM
HCC-2998 colon = settings: 10 µM
KM12 colon = settings: 10 µM

Measured: growth

OCC(O)C(O)C(O)C(/C=N/Nc1ccccc1)=N/Nc1ccccc1 (stereo not given)
inactive: BT-549 breast 88.9% | MDA-MB-435 melanoma 78% | SW-620 colon 88.3% | MCF7 breast; 10 µM 88.3% | HCT-116 colon 84.4% | HCC-2998 colon 84.2%

CN(C)C(=S)SC(=S)N(C)C
inactive: BT-549 breast 109% and 115% | MDA-MB-435 melanoma 94.6% and 93% | SW-620 colon 102% and 96% | MCF7 breast; 10 µM 35.3% and 71.2% | HCT-116 colon 87% and 67.7% | HCC-2998 colon 96.7% and 107%

CCO/C=C1\SC(=S)N(c2cccc(O)c2)C1=O
inactive: BT-549 breast 93.8% | MDA-MB-435 melanoma 102% | SW-620 colon 112% | MCF7 breast; 10 µM 84.1% | HCT-116 colon 96.9% | HCC-2998 colon 111%

NC1=C(Cl)C(=O)c2ccccc2C1=O
inactive: BT-549 breast 82.7% | SW-620 colon 86.8% | MCF7 breast; 10 µM 48.3% | HCT-116 colon 54.4% | HCC-2998 colon 101% | KM12 colon 65.3%
active: MDA-MB-435 melanoma -87.5%

CCCCCCCCCCCC[N+](C)(C)Cc1ccccc1
inactive: MDA-MB-435 melanoma 11.7% | SW-620 colon 45.2% | MCF7 breast; 10 µM 15.1% | HCT-116 colon 21.5% | HCC-2998 colon 17.8%
active: BT-549 breast -21.1% | KM12 colon -63.7%

CC(=O)OCC(OC(C)=O)C(OC(C)=O)C(OC(C)=O)C(OC(C)=O)C(/C=N/Nc1ccccc1)=N/Nc1ccccc1 (stereo not given)
inactive: MDA-MB-435 melanoma 65.6% | SW-620 colon 49.7% | MCF7 breast; 10 µM 44.1% | HCT-116 colon 64.1% | HCC-2998 colon 91.2%

CCCCCCCCCCCCSC(=NC)NC
-25.5% (active) and 32.3% (inactive): SW-620 colon
-9.44% (active) and 22.6% (inactive): MCF7 breast; 10 µM
-15.7% (active) and 43.4% (inactive): MDA-MB-435 melanoma
active: HCC-2998 colon -54.8% and -34.7%
inactive: BT-549 breast 45.3% and 86.4%
1.94% (active) and 47.4% (inactive): HCT-116 colon

CCN(CC)c1ccc(NC(C(=O)c2ccccc2)c2ccccc2)cc1 (stereo not given)
active: BT-549 breast 2.75% | MDA-MB-435 melanoma 3.95% | SW-620 colon 6.54% | HCT-116 colon -19.6%
inactive: MCF7 breast; 10 µM 11.1% | HCC-2998 colon 65.1%

COC(=O)C1C(O)C(C)C(O)C(C)C=C(C)C2=C3C(=C(C)C(=O)c4c(O)c(c(C)c(OC(C)=O)c43)NC(=O)C(C)=C/C=C\C(C)C(O)C(C)C1O)OCO2 (stereo not given)
inactive: MDA-MB-435 melanoma 130% | SW-620 colon 103% | MCF7 breast; 10 µM 103% | HCT-116 colon 96% | HCC-2998 colon 145%

Nc1nc(=S)c2ncn(C3OC(CO)C(O)C3O)c2[nH]1 (stereo not given)
123% (inactive) and 9.98% (active): MCF7 breast; 10 µM
inactive: MDA-MB-435 melanoma 109% and 17.7% | SW-620 colon 107% and 35.9% | HCT-116 colon 107% and 17.3% | HCC-2998 colon 109% and 23% | KM12 colon 104% and 19.8%
126% (inactive) and -1.38% (active): BT-549 breast

O=C(/C=C/c1ccccn1)c1ccccc1
active: SW-620 colon -51.3% | HCT-116 colon -90.8% | KM12 colon 7.87%
inactive: MDA-MB-435 melanoma 52.4% | MCF7 breast; 10 µM 15% | HCC-2998 colon 62.9%

O=C1C=CC(=CC=C2C=CN(CCCCCCCCCCCO)C=C2)C=C1
active: BT-549 breast -11% | MCF7 breast; 10 µM 8.64%
inactive: MDA-MB-435 melanoma 18.9% | SW-620 colon 41.9% | HCT-116 colon 23.3% | HCC-2998 colon 57.9% | KM12 colon 24.2%

CC(=O)Nc1cc(C)ccc1C
inactive: BT-549 breast 112% | MDA-MB-435 melanoma 102% | SW-620 colon 96.4% | MCF7 breast; 10 µM 105% | HCT-116 colon 96.9% | HCC-2998 colon 100%

C[n+]1c2cc(N)ccc2cc2ccc(N)cc21
active: MCF7 breast; 10 µM -3.9% [middle of 4 runs]
2.1% (active) [middle of 4 runs]: SW-620 colon

CSC1SCC2C(=O)N(C)C(C(C)C)C(=O)OCC(NC(=O)c3cnc4ccccc4n3)C(=O)NC(C)C(=O)N(C)C1C(=O)N(C)C(C(C)C)C(=O)OCC(NC(=O)c1cnc3ccccc3n1)C(=O)NC(C)C(=O)N2C (stereo not given)
active: BT-549 breast -48.3% | MDA-MB-435 melanoma -82.8% | SW-620 colon 1.31% | MCF7 breast; 10 µM 2.56% | HCT-116 colon -29.5% | HCC-2998 colon -80.1%

NNc1ccc2ccccc2c1
inactive: BT-549 breast 96.4% | MDA-MB-435 melanoma 98.8% and 103% | SW-620 colon 96.1% | MCF7 breast; 10 µM 74.8% and 80.2% | HCT-116 colon 102% and 90.2% | HCC-2998 colon 98% | KM12 colon 74.3% and 98.7%

O=C(Nc1ccc(C(=O)O)c(O)c1)c1ccccc1
inactive: BT-549 breast 104% | MDA-MB-435 melanoma 99% and 99.1% | SW-620 colon 99% and 113% | MCF7 breast; 10 µM 102% and 95.6% | HCT-116 colon 107% and 101% | HCC-2998 colon 102% and 106%

COC1OCC(O)C(O)C1O (stereo not given)
inactive: BT-549 breast 105% | MDA-MB-435 melanoma 100% | SW-620 colon 99.3% | MCF7 breast; 10 µM 90.7% | HCT-116 colon 102% | HCC-2998 colon 107% | KM12 colon 103%

Clc1cc(Cl)c(Cl)nn1
inactive: BT-549 breast 82.8% | MDA-MB-435 melanoma 105% | SW-620 colon 107% | MCF7 breast; 10 µM 86.3% | HCT-116 colon 86.2% | HCC-2998 colon 119%

CCN1/C(=C/C=C/C=C/c2sc3ccccc3[n+]2CC)Sc2ccccc21
active: BT-549 breast -42.3% | MDA-MB-435 melanoma -76.9% | SW-620 colon -31.1% | MCF7 breast; 10 µM -44.2% | HCT-116 colon -25.9% | HCC-2998 colon -88.5%

CN1CCN(CCCN2c3ccccc3Sc3ccc(C(F)(F)F)cc32)CC1
active: HCC-2998 colon -6.16%
inactive: BT-549 breast 70.6% | MDA-MB-435 melanoma 27.6% | SW-620 colon 34.3% | MCF7 breast; 10 µM 13.9% | HCT-116 colon 36%

O=C(O)COc1ccc(OCC(=O)O)cc1
active: MCF7 breast; 10 µM 6.66% | HCT-116 colon 9.02% | HCC-2998 colon -34.2% | KM12 colon 8.16%
inactive: BT-549 breast 20.9% | MDA-MB-435 melanoma 30.4% | SW-620 colon 15.1%

CC(C)C(NC(=O)CN)C(=O)O (stereo not given) (H-Gly-[ξV]-OH)
inactive: BT-549 breast 83.4% and 116% | MDA-MB-435 melanoma 104% and 101% | SW-620 colon 117% and 101% | MCF7 breast; 10 µM 106% and 101% | HCT-116 colon 96.9% and 107% | HCC-2998 colon 103% and 106%

CC(C)C1=C(O)C2=C(C(=O)C1=O)C1(C)CCCC(C)(C)C1CC2O (stereo not given)
active: MCF7 breast; 100 µM -23.1% and -78.3%

OCC1OC(n2cnc3c(=S)nc[nH]c32)C(O)C1O (stereo not given)
inactive: BT-549 breast 105% and 66.2% | MDA-MB-435 melanoma 106% and 35.3% | SW-620 colon 104% and 76.6% | MCF7 breast; 10 µM 108% and 20.9% | HCT-116 colon 117% and 39.8% | HCC-2998 colon 100% and 45.5% | KM12 colon 108% and 60.4%

COc1ccc(CC(=O)c2ccc(O)cc2O)cc1
inactive: MDA-MB-435 melanoma 115% | SW-620 colon 111% | MCF7 breast; 10 µM 108% | HCT-116 colon 96.6% | HCC-2998 colon 107%

NC(=O)SCC(=O)NNc1ccccc1
inactive: BT-549 breast 113% | MDA-MB-435 melanoma 101% | SW-620 colon 87.5% | MCF7 breast; 10 µM 94.2% | HCT-116 colon 94.6% | HCC-2998 colon 103% | KM12 colon 81.3%

Oc1ccc(N=Nc2ccccn2)c(O)c1
inactive: BT-549 breast 36.6% | MDA-MB-435 melanoma 32.5% | SW-620 colon 32.9% | MCF7 breast; 10 µM 14.5% | HCT-116 colon 18.7% | HCC-2998 colon 30%

CC(C)(C)CC(C)(C)c1ccc(OCCO)cc1
inactive: MDA-MB-435 melanoma 115% | SW-620 colon 109% | MCF7 breast; 10 µM 137% | HCT-116 colon 102% | HCC-2998 colon 110%

Cc1nc(N=C(N)N)nc2ccc3ccccc3c12
active: MDA-MB-435 melanoma -4.72% | SW-620 colon 9.65% | MCF7 breast; 10 µM -18.1% | HCT-116 colon 5.64%
inactive: BT-549 breast 13.7% | HCC-2998 colon 13.3%

O=C(/C=C/c1cccnc1)c1ccccc1
inactive: BT-549 breast 103% | MDA-MB-435 melanoma 80.2% | SW-620 colon 23% | MCF7 breast; 10 µM 26.1% | HCT-116 colon 21.1% | HCC-2998 colon 86% | KM12 colon 51.4%

Cc1cc(O)c(C(C)C)cc1Cl
inactive: BT-549 breast 111% | MDA-MB-435 melanoma 99.2% | SW-620 colon 105% | MCF7 breast; 10 µM 104% | HCT-116 colon 98.9% | HCC-2998 colon 101% | KM12 colon 112%
